Source: PubChem BioAssay
Shiga toxin inh: A qHTS for Small Molecule Inhibitors of Shiga Toxin; Vero cells, Shiga toxin protein synthesis inhibition reporter; inhibition, % at 38.7 µM; 290,000 compounds, 9.2% hits; AID 2315, 2010; in the data active means inhibition mostly above about 28%, no sharp cut-off; inactive means mostly below about 43%; further: 0% is about no effect
HCMV antiviral: qHTS Assay for inhibitors of the human cytomegalovirus (HCMV); HFF cells, HCMV-luciferase reporter, 72 h; active compounds read low; activity change, negative = inhibition, % at 57.5 µM; 410,000 compounds, 4.5% hits; AID 1259415, 2018; in the data active means activity change below about -60%; inconclusive means no clear call, values can overlap the other calls; inactive means above about -39%; further: on the % scale 0 is the no-effect control and ±100 the full control effect
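HFF cells seeded 16 h at 37C, treated with compounds, infected with luciferase-reporter HCMV at MOI 1 PFU/cell; luciferase read at 72 h post infection, normalized to buffer-only and Salinomycin controls.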
Pf growth 48h: Primary qHTS for delayed death inhibitors of the malarial parasite plastid, 48 hour incubation | Potency, µM (series often up to 28.7 µM), for inactives: at the top dose activity change, negative = inhibition, hits mostly inhibitors | P. falciparum luciferase growth in erythrocytes, 48 h | 310,000 compounds, 5.9% hits | AID 504832, 2011; further: potency means the concentration at half of the fitted maximal effect; on the % scale 0 is the no-effect control and ±100 the full control effect
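Parasite viability was followed by luminescence of a genomically integrated firefly luciferase. Cultures held 0.1% parasitemia at 2% hematocrit (final), incubated under 5% CO2 at 37 C.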
CHX counter: Cycloheximide Counterscreen for Small Molecule Inhibitors of Shiga Toxin; cell reporter, cycloheximide protein synthesis inhibition counterscreen; max response, %; 300,000 compounds, 12% hits; AID 2314, 2010; in the data active means max response mostly above about 13%, no sharp cut-off; inactive means mostly below about 14%; further: read at 38.3 µM for the half of the compounds with a filed dose; 0% is about no effect
Pf growth 96h: Primary qHTS for delayed death inhibitors of the malarial parasite plastid, 96 hour incubation; P. falciparum luciferase reporter growth, 96 h; AID 504834, 2011; 320,000 compounds, 6.9% hits; Potency, µM (top dose mostly 28.7 µM), inactives show at the highest dose activity change, negative = inhibition, most hits filed as inhibitors; further: potency means the concentration at half of the fitted maximal effect; on the % scale 0 is the no-effect control and ±100 the full control effect
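Infected RBCs, 2% Hct / 0.05% parasitemia final; luciferase-reporter P. falciparum; cpd 96 h, 37 C, 5% CO2; luciferase detection reagent; luminescence.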
HCV inhibitor: qHTS Assay for Inhibitors of Hepatitis C Virus (HCV). Huh7.5.1 HCVcc-Cre infection, luciferase reporter, 44 h. Potency, µM (series often up to 41.8 µM), without a hit: top-dose activity change, negative = inhibition, hits mostly inhibitors. 340,000 compounds, 3.4% hits; further: potency means the concentration at half of the fitted maximal effect; on the % scale 0 is the no-effect control and ±100 the full control effect
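Compounds are dispensed onto cells plated 4 h earlier at 1,000 per well, with HCVcc-Cre virus (about 0.5 moi) added next. Following 44 h of culture, luminescent signal is measured for 15 sec after 15 min with substrate at room temperature.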
HCV confirm: qHTS Assay for Inhibitors of Hepatitis C Virus (HCV): Confirmation Assay for Cherry-picked Compounds; shares compounds with HCV inhibitor; HCVcc-Cre infectious virus cell assay, luciferase, inhibition; Potency, µM (highest dose often 41.8 µM), for the others: at the top dose activity, negative = inhibition, most hits filed as inhibitors; 640 compounds, 78% hits; AID 720575, 2013; further: potency means the concentration at half of the fitted maximal effect; nearly all actives have a fitted effect of over 80% in size
HCV host tox: qHTS Assay for Inhibitors of Hepatitis C Virus (HCV): Cytotoxicity Counterscreen for Cherry-picked Compounds; HCV host cell line cytotoxicity counterscreen; Potency, µM (highest dose often 41.8 µM), for the others: at the top dose activity change, negative = cytotoxicity, most hits filed as inhibitors; shares compounds with HCV inhibitor; 640 compounds, 22% hits;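 further: potency means the concentration at half of the fitted maximal effect; 44 h compound exposure; on the % scale 0 is the no-effect control and ±100 the full control effect; nearly all actives have a fitted effect of over 55% in size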
An asterisk follows results filed as active; u = inconclusive; x = no result shown; [ ] = another dose, or the depositor's remark. Only some compounds are listed: those with a hit (about 21% of all), similar ones and a draw of the others. Unless noted, the call rests on the fitted dose curve; in most records, active means well fitted curve in the direction sought with a large enough effect; inconclusive means small, poorly fitted or top-dose-only effect, or another doubt; inactive means no such curve, though single readings can be large; an effect the other way counts as inactive or inconclusive.

SMILES	Shiga toxin inh	HCMV antiviral	Pf growth 48h	CHX counter	Pf growth 96h	HCV inhibitor	HCV confirm	HCV host tox
Cc1ccc2c(c1)c1c3n2CC(=C2C(=O)OC(C)(C)OC2=O)NC3CCC1 (stereo not given)	28.5	-24.5	u	-1.3	0.185µM*	5.01µM*	28µM*	-34.2%
CNC(=O)CSc1nc2ccccc2c(=O)n1CCc1ccccc1	-13.2	28.5	-9.1%	-3.0	u	-8.9%	x	x
Cc1cccc(C(=O)NCCNC(=O)c2cccc(C)c2)c1	-9.9	u	27.8%	-0.7	-15.5%	-6.2%	x	x
CC(=O)c1sc(NC(=O)c2cccs2)nc1C	23.6	23.7	-9.6%[0.00184 µM]	10.1	26.4%	17.2%	x	x
CC(C)N1CCC(N2CCN(Cc3ccc(-c4ccccc4Cl)o3)CC2CCO)CC1 (stereo not given)	-7.6	-31.0	-10.5%	-1.5	-0.4%	3.98µM*	6.28µM*	27.7%
CCOC(=O)N1CCN(C(=O)c2ccc(OC)cc2)CC1	-4.0	-31.1	34.9%	-4.8	37.1%	16.1%	x	x
Cc1c(C(=O)NCC2COc3ccccc3O2)oc2ccc(S(=O)(=O)N3CCOCC3)cc12 (stereo not given)	-8.3	-21.2	u	-2.1	21.8%	5.62µM*	17.7µM*	-1.2%
Cc1nc2nc(C)n(CCN3CCOCC3)c(=O)c2c(-c2cccc([N+](=O)[O-])c2)c1C(=O)CCCCCCCCCCN1CCC(c2ccccc2)(c2ccccc2)CC1	x	-77.8*	x	x	x	u	14.1µM*	u
Cc1nn(CC(=O)NNC(=O)c2cccc(Br)c2)c(C)c1[N+](=O)[O-]	7.7	18.0	-3.9%	-0.6	12.5%	0.0%	x	x
CCOC(=O)Cc1csc(NC(=O)/C=C/c2ccc(Br)o2)n1	34.1	u	77.1%	27.1	u	u	x	x
Cc1cc(C(=O)NN)c2cc(Br)ccc2n1	5.2	-28.9	x	9.8	u	4.6%	x	x
Cc1cc(C[n+]2ccccc2)c2nsnc2c1	-2.6	u	2.08µM*	-1.5	x	u	3.53µM*	12.5µM*
CCOc1ccccc1N1C(=O)CC(Sc2n[nH]c(-c3ccccc3)n2)C1=O (stereo not given)	-9.9	-28.6	-19.8%	-1.5	-14.8%	15.6%	x	x
O=C(Nc1cccc(F)c1)c1ccc(S(=O)(=O)N2CCCCC2)cc1	8.1	-36.3	u	11.1	-1.6%	-20.5%	x	x
O=[N+]([O-])c1cccc(-n2cccc2/C=N/Nc2nc(N3CCCCC3)nc(N3CCCCC3)n2)c1	-4.9	-9.1	u	-1.2	u	u	x	x
CCOc1cc(/C=C2/SC(=S)NC2=O)ccc1OC(=O)c1ccco1	43.8	0.1	29.7%	12.1*	5.7%	3.55µM*	-14.9%	-9.5%
O=C(Cc1ccc(Cl)cc1)Nc1ccccc1C(=O)Nc1ccc(C(=O)O)cc1	-6.4	-6.9	12.0%	-0.2	25.2%	12.9%	x	x
CCCCN(c1ccccc1)c1ncnc2nc[nH]c12	-5.6	x	u	-1.5	u	-0.5%	x	x
Cc1cc(/C=C(\C#N)C(=O)Nc2ccccc2)c(C)n1-c1ccc2c(c1)OCO2	43.5*	-25.9	11.7µM*	41.1*	u	u	17.7µM*	-12.7%
CCOC(=O)c1sc(=S)n(Cc2ccccc2)c1C	4.7	-2.0	-14.8%	1.3	-14.8%	-5.9%	x	x
CC(=O)N(C)c1ccc(OCC(O)Cn2c3ccc(Cl)cc3c3cc(Cl)ccc32)cc1 (stereo not given)	-8.2	x	u	-1.5	u	0.891µM*	3.96µM*	28µM*
COc1ccc(S(=O)(=O)NCC(=O)N(CC(=O)NCc2ccco2)C2CCCC2)cc1	35.1	11.5	1.0%	8.1	-1.6%	5.2%	x	x
CC(C)N(C(=O)Cn1cc(SCC(N)=O)c2ccccc21)C(C)C	-21.3	u	-12.3%	8.1	u	5.6%	x	x
CCSc1nnc2c(n1)OC(c1cc(OC)c(OC)c(OC)c1)Nc1ccccc1-2 (stereo not given)	x	31.0	x	x	x	x	x	x
COC(=O)c1cn(C(=O)OC)c2ccccc12	-5.7	7.5	44.3%	-1.7	x	5.62µM*	u	9.7%
SMILES	Shiga toxin inh	HCMV antiviral	Pf growth 48h	CHX counter	Pf growth 96h	HCV inhibitor	HCV confirm	HCV host tox
CCN(CC)CCCNc1ncnc2ccccc12	-20.0	22.2	u	-1.7	u	4.1%	x	x
CCn1nc(/C=C/c2ccccc2)nc2c(=O)n(C)c(=O)nc1-2	28.6	-96.4*	-3.3%	11.1	11.7µM*	2.51µM*	5.6µM*	7.05µM*
CC(Oc1ccc(Cl)cc1Cl)c1nc(-c2ccc(NC(=O)c3ccncc3)cc2)no1 (stereo not given)	-11.3	-100.7*	14.7µM*	7.7	9.28µM*	2.82µM*	7.05µM*	11.2µM*
Cc1cc(NCc2ccccn2)n2nc(C)c(-c3ccc(Cl)cc3)c2n1	-12.6	-98.8*	1.65µM*	5.2	2.94µM*	4.47µM*	11.2µM*	-27.8%
NC(=S)N/N=C/c1ccc(/C=N/NC(N)=S)cc1	0.9	-18.5	10.4%	-1.6	23.2%	-6.5%	x	x
COc1cccc(NC(=O)c2oc3ccccc3c2NC(=O)C2CC2)c1	8.5	-17.1	u	2.2	u	u	u	23.5%
Clc1ccc2c(NCc3ccccc3)ccnc2c1	-2.4	-73.6*	u	-11.1	u	5.62µM*	9.95µM*	u
CCN(CC)CCOC(=O)C(c1ccccc1)C1CCCCC1 (stereo not given)	x	u	u	x	u	u	14.1µM*	13.9%
CN1CCc2nc(SCCOc3ccccc3)c(C#N)cc2C1	32.8	-0.3	-11.9%	16.4	x	3.55µM*	u	6.3%
Cn1c(=O)oc2cc(S(=O)(=O)NCCC(=O)Nc3ccc(F)c(Cl)c3)ccc21	x	10.1	x	x	x	x	x	x
Cc1c(NC(=O)c2cc3c(s2)-c2ccccc2OC3)cccc1[N+](=O)[O-]	10.6	u	-11.5%	15.7*	0.0%	u	6.28µM*	-3.9%
COc1ccc(-c2nc(CN3CCN(c4ncnc5ccccc45)CC3)c(C)o2)c(OC)c1	16.6	-81.9*	u	-4.4	8.0%	5.01µM*	4.99µM*	7.91µM*
